In all, about 67,000 compounds went through this assay and about 300 (0.45%) showed an effect of 50% or more. What follows is part of a selection rich in strong results, with near analogues and random picks from the rest.
Each molecule was assayed against Polyketide synthase Pks13 (Mycobacterium tuberculosis (strain ATCC 25618 / H37Rv)) (UniProt I6X8D2) (assay: Mycobacterium tuberculosis Polyketide synthase 13 Thioesterase (PKS13)). Details: 30 µM.
Chain of Polyketide synthase Pks13 (Mycobacterium tuberculosis (strain ATCC 25618 / H37Rv)) (I6X8D2 whole entry): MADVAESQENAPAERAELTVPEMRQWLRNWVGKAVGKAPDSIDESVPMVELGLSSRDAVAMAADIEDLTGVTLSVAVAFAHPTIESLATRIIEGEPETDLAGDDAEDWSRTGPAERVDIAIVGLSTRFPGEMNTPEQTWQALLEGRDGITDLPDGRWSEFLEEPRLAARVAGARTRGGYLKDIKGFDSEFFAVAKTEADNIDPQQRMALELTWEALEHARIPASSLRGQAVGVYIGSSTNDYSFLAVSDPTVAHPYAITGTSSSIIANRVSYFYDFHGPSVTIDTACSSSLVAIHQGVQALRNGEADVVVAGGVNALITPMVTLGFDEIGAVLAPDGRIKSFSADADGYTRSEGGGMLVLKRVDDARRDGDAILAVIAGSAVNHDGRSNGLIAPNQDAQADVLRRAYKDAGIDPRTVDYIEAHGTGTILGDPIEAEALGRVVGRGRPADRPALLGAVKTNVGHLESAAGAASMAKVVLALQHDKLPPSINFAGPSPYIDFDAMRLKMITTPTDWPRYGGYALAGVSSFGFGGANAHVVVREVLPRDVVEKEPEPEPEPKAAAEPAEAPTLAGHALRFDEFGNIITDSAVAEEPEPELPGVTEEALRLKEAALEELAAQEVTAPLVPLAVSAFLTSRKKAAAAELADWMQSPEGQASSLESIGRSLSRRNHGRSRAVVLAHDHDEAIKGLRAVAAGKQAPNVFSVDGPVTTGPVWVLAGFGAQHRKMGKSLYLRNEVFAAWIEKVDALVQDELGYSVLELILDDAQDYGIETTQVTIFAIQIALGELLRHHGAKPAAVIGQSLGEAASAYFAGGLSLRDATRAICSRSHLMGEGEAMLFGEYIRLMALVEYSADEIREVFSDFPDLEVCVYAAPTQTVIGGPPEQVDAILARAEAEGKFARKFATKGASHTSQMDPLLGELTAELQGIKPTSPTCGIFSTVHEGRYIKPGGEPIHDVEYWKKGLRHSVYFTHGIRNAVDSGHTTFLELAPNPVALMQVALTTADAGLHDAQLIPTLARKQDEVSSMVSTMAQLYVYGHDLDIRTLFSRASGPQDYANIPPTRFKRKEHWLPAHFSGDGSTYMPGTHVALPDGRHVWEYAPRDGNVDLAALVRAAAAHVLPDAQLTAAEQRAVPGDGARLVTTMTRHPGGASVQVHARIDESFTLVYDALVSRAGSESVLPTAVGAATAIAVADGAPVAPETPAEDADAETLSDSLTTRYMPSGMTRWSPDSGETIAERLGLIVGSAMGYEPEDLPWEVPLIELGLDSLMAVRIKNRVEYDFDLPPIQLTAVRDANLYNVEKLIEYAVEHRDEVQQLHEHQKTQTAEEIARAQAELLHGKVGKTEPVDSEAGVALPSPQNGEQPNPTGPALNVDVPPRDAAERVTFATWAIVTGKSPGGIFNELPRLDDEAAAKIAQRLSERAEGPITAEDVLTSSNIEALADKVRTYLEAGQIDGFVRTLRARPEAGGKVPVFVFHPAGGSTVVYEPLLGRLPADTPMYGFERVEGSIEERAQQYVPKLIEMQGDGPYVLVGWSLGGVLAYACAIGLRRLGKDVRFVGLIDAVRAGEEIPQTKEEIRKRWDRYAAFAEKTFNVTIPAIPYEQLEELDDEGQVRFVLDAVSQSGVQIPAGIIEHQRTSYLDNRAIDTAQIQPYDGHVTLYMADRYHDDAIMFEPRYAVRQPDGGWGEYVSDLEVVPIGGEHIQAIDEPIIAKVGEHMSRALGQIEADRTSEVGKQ
Format: functional
Parameters: scale not given: in the data most compounds retested in dose-response had high values
`CCCS(=O)(=O)N1C[C@H]2C[C@H](C(=O)N3CCOCC3)[C@@H](C1)O2` gave a Percent Effect of -22.9%.
For `Cc1cc(C)n(-c2cncc(NCCNC(=O)CC3CCCC3)n2)n1`, the Percent Effect was -10.3%.
`Cn1cc(-c2ccnc(NCC3CC3)n2)cn1` showed a Percent Effect of -14.8%.
Work on `CN(C)c1ccc(CN2C[C@H]3CC[C@@H]2CN(C2CCOCC2)C3)cn1` yielded a Percent Effect of -33%.
`CN1CCN(Cc2nc3ccccc3[nH]2)[C@H]2CS(=O)(=O)C[C@H]21` gave a Percent Effect of -21.3%.
Molecule `O=C(N1CCOCC1)[C@@]12CCO[C@@H]1CCN(CCN1CCCCC1)C2` has a Percent Effect of -23.6%.
With `CNC(=O)N1CC[C@@H]2CN(Cc3cccc(OC)c3)S(=O)(=O)[C@@H]2CC1` the Percent Effect was -16.2%.
With `O=C1O[C@@H]2CN(C3CCOCC3)C[C@@H]2N1CCCc1ccc(F)cc1` the Percent Effect was 1.75%.
For `COCC(=O)N1CCc2cccc(S(=O)(=O)N3CCOCC3)c2C1`, the Percent Effect was -3.94%.
Work on `COc1ccc(CCNC(=O)C(C)Nc2ccc(C)c(C)c2)cc1` (configuration not stated) yielded a Percent Effect of 1.46%.
In the case of `CCC[C@H]1CN(S(C)(=O)=O)C[C@@H]1NC(=O)c1ccc(COC)cc1`, the Percent Effect is reported as 125%.
`O=C(C1CCC1)N1C[C@@H]2CC[C@H](C1)N(S(=O)(=O)c1ccccc1)C2` was tested, and the Percent Effect was -44.5%.
Work on `O=C(C1CCOCC1)N1C[C@H](OCc2cccnc2)[C@H]2COC[C@H]21` yielded a Percent Effect of -10.6%.
With `CNC(=O)c1cc2c(nc1NCC(C)C)CCN(S(C)(=O)=O)CC2` the Percent Effect was 51%.
With `Cc1cc(Cn2c(=O)c3c(C(F)(F)F)cc(C)nc3n2C)on1` the Percent Effect was 3.92%.
Molecule `NC(=O)C1CCN(c2cncc(-n3cccn3)n2)CC1` has a Percent Effect of 9.01%.
For `CC(=O)c1cccc(NS(=O)(=O)c2cc(C)c(C(=O)O)s2)c1`, the Percent Effect was 11.7%.
`CCS(=O)(=O)N1C[C@H]2CN(c3cnn(C)c3)C(=O)[C@H]2C1` gave a Percent Effect of -4.27%.
In the case of `CS(=O)(=O)N1CCCC1c1cccc(Cc2ccccc2F)n1` (configuration not stated), the Percent Effect is reported as 51.8%.
`CN1CCc2ccc(NCc3cscn3)cc2C1=O` gave a Percent Effect of -2.18%.
`c1ccc(COC[C@H]2CC[C@H]3[C@H](CCN3c3ncccn3)O2)nc1` was tested, and the Percent Effect was -8.11%.
Work on `Cc1oncc1C(=O)N1CC[C@@H]2[C@@H]1CC(=O)N2Cc1cccnc1` yielded a Percent Effect of 10.2%.
`CNC(=O)c1cc2c(nc1NCC1CC1)CCN(CC1CC1)CC2` showed a Percent Effect of 42.7%.
`O=C(c1cccs1)N1C[C@@H]2OCCN(CC3CCCO3)[C@@H]2C1` (some centres not stated) gave a Percent Effect of 8.57%.
With `Cc1nnc([C@@H]2CC[C@@H]3[C@@H](CCN3S(=O)(=O)c3cccnc3)O2)o1` the Percent Effect was -18.5%.
With `CCOC(=O)CNC(=O)NCc1cc(C)n(-c2ccccc2OC)c1C` the Percent Effect was 50%.
`O=C(Nc1cc(CSCCO)ccn1)c1ccc(Cl)o1` gave a Percent Effect of 62%.
In the case of `NC(=O)c1cc(-n2cc(-c3cccc(C(=O)O)c3)cn2)cs1`, the Percent Effect is reported as -18.4%.
Molecule `CCS(=O)(=O)N1CCc2cc(C(=O)NC)c(NCC(C)C)nc2CC1` has a Percent Effect of -68.6%.
Molecule `CCN(CC)[C@@H]1CN(Cc2cnn(C)c2)[C@@H]2COC[C@H]12` has a Percent Effect of -19.3%.
Work on `COC(=O)Cn1cccc(S(=O)(=O)N2CCC(C)CC2)c1=O` yielded a Percent Effect of 50.5%.
For `O=c1[nH]c(NC2CCCC2)nc2nccc(-c3ccco3)c12`, the Percent Effect was 52.1%.
Molecule `O=C(C1CCOCC1)N1CC[C@H]2[C@H]1CCN2c1nncs1` has a Percent Effect of -28.6%.
In the case of `CCC(C)Nc1ccc(-c2nc(-c3cccc(OC)c3OC)no2)cn1` (configuration not stated), the Percent Effect is reported as 69.5%.
With `O=C(Cc1ccccn1)N1CCN2C[C@H](Oc3cccc(F)c3)C[C@H]2C1` the Percent Effect was -20.8%.
In the case of `NC(=O)CSc1nccc(-c2ccc3c(c2)OCO3)n1`, the Percent Effect is reported as 59.5%.
`CNS(=O)(=O)c1csc(C(=O)N(C)Cc2ccccc2C)c1` showed a Percent Effect of 51.6%.
`O=C(NC1CCC1)[C@H]1C[C@@H]2CN(S(=O)(=O)c3ccccc3)C[C@H]1O2` was tested, and the Percent Effect was -31.3%.
In the case of `N#Cc1cc(C#N)c(SCC(=O)NCc2ccc(F)cc2)nc1N`, the Percent Effect is reported as -6.72%.
For `CC(=O)NCCNC(=O)c1sc(-c2ccc(Cl)cc2)nc1C`, the Percent Effect was -15.5%.
`CCc1noc(Cn2c(=O)c3c(C(F)(F)F)cc(C)nc3n2C)n1` showed a Percent Effect of 64.5%.
`CN(C)CCN1CCC(CNCc2c[nH]nc2C(C)(C)C)CC1` showed a Percent Effect of -14.5%.
`COc1ccc(-n2nnnc2C(C)(C)Nc2ccc(C)cc2C)cc1` showed a Percent Effect of -14.4%.
`CC(C)Nc1nc2c(cc1C(=O)NCC1CC1)CCNCC2` showed a Percent Effect of 51.7%.
For `Cn1cnc(-c2nc(C(=O)NCC3CCCO3)c3ccccn23)c1` (configuration not stated), the Percent Effect was 5.5%.
Work on `O=C(NCC1CC1)[C@@H]1CCO[C@@H]2CCN(Cc3ccc(F)cc3)C[C@H]21` yielded a Percent Effect of -0.289%.
In the case of `CC(C)c1nc2n(n1)CC(NCc1ncc(-c3ccccc3)o1)CC2` (configuration not stated), the Percent Effect is reported as -14.9%.
For `CNCc1nc(-c2ccc3c(c2)OCO3)c[nH]1`, the Percent Effect was 0.694%.
For `Cc1nc(CN2C[C@H]3C[C@H](C(=O)NCC4CC4)N(C)[C@H]3C2)cs1`, the Percent Effect was 16.8%.
Molecule `Cc1ccc(-c2ncc(C(=O)NCCNc3ncccn3)s2)c(C)c1` has a Percent Effect of 70.6%.
Work on `Cn1cnc(S(=O)(=O)N2CCO[C@H]3[C@H](OCC4CC4)CC[C@@H]32)c1` yielded a Percent Effect of -28.3%.
Molecule `Cn1ccc(C(=O)NCc2ccc(CN3CCCCC3)cc2)cc1=O` has a Percent Effect of 4.22%.
`Cc1nc(C)n(C2CCCN(C(=O)c3ccccc3C)C2)n1` (configuration not stated) showed a Percent Effect of -12.6%.
Molecule `Cn1cc(I)c(C(=O)NCCCn2cc(Br)cn2)n1` has a Percent Effect of 55%.
Molecule `O=S(=O)(c1ccccc1)N1C[C@@H]2CCCCN(Cc3cccs3)[C@@H]2C1` has a Percent Effect of -1.03%.
`CC[C@H](C)[C@H](N)C(=O)Nc1nc(-c2cnc(N(C)CCO)nc2)cs1` was tested, and the Percent Effect was 27.2%.
For `CCS(=O)(=O)N1CC[C@H]2O[C@H](c3nnc(C)o3)CC[C@H]21`, the Percent Effect was -8.23%.
Work on `O=C1CN([C@@H]2CC[C@@H](NS(=O)(=O)c3ccccc3F)[C@H]2O)CCN1` yielded a Percent Effect of -2.59%.
For `COCCCNC(=O)c1cn(C(C)(C)C)c2ncccc12`, the Percent Effect was 0.73%.
`O=C(Cc1cccc(F)c1)N1CCN2C[C@H](Oc3cncnc3)C[C@H]2C1` showed a Percent Effect of -1.46%.
With `CO[C@@H]1CC[C@H]2[C@H]1OCCN2CC1CC1` the Percent Effect was -4.52%.
Work on `Cc1ccc(CN2C[C@@H]3[C@@H](C(=O)NCC(C)C)CCS(=O)(=O)[C@@H]3C2)cc1` yielded a Percent Effect of -36.5%.
For `CS(=O)(=O)N1CCN2C(=O)N(C3CCCCC3)C[C@H]2C1`, the Percent Effect was 3.48%.
In the case of `COCCN1C(=O)[C@H]2CC[C@@H]1CN(c1ncccn1)C2`, the Percent Effect is reported as 1.06%.
For `CCOc1ccc2nc(CN3CCOC(CN)C3)ccc2c1` (configuration not stated), the Percent Effect was 70.3%.
`CN(C)C[C@@H]1CN(C(=O)c2cc(F)ccc2F)C[C@@H]1CO` gave a Percent Effect of -27.8%.
In the case of `O=C(N[C@H]1CN(Cc2cccs2)[C@@H]2CCCO[C@H]12)c1cccnc1`, the Percent Effect is reported as -28.5%.
Molecule `COc1ccccc1N1CCC(CNCc2ccc(C#N)cc2)C1` (configuration not stated) has a Percent Effect of -12.2%.
`CC1(NC(=O)Cc2csc(C(C)(C)C)n2)CCS(=O)(=O)C1` (configuration not stated) gave a Percent Effect of -0.313%.
For `CCCN1C[C@H]2CC[C@@H]1CN(C(=O)Cc1c(C)nc(CC)[nH]c1=O)C2`, the Percent Effect was -18.4%.
With `Cn1ccc(C(=O)NCc2cccc(N3CCCCC3=O)c2)cc1=O` the Percent Effect was 14.5%.
Work on `CN1C[C@@H]2CN(C(=O)C3CC=CC3)C[C@@H]2C1=O` yielded a Percent Effect of -9.96%.
`Cc1nc([C@@H]2C[C@@H]3CCN(Cc4cnn(C)c4)C[C@H]3O2)sc1C` gave a Percent Effect of -30.4%.
In the case of `CN(C)S(=O)(=O)N1C[C@H]2CCC[C@@]2(COCc2cccnc2)C1`, the Percent Effect is reported as -34%.
For `COCc1nc(C(=O)OCC2CCN(c3ccccc3)C2)cs1` (configuration not stated), the Percent Effect was 58.1%.
`CNC(=O)c1cc2c(nc1NC(C)C)CCN(C(=O)NC(C)C)CC2` was tested, and the Percent Effect was 29.7%.
`COc1ccccc1N1CCC(CNS(=O)(=O)c2cccs2)C1` (configuration not stated) showed a Percent Effect of 80.9%.
For `COCc1noc(-c2ccc(N(C)Cc3cc(C)no3)nc2)n1`, the Percent Effect was -8.23%.
`Cc1ncsc1CN1C[C@H](C(=O)NCC2CC2)[C@@H]2CCO[C@@H]2C1` was tested, and the Percent Effect was -19.8%.
For `Cc1cccc(CN2C(=O)CC[C@@H]3[C@H]2CCN3Cc2nccn2C)n1`, the Percent Effect was -58.5%.
For `CC(=O)N1CCC(NC(=O)c2cc(Cl)ccc2-n2cnnn2)CC1`, the Percent Effect was -14.8%.
For `CNC(=O)[C@H]1C[C@@H]2CN(S(=O)(=O)c3ccc(OC)cc3)C[C@@H]2N1C`, the Percent Effect was -0.271%.
With `Cc1nc(CC(=O)NCCN2CCC(c3ccccc3C)C2)cs1` (configuration not stated) the Percent Effect was 5.3%.
For `Cc1cc(-c2cnn(CCNC(=O)C3CC3)c2C2CC2)on1`, the Percent Effect was -12%.
With `O=C1CC(c2ccccc2)c2sc(C(=O)O)c(-c3ccccc3)c2N1` (configuration not stated) the Percent Effect was -32%.
`Cc1noc(C)c1CN1C(=O)[C@H]2CC[C@@H]1CN(Cc1nccs1)C2` was tested, and the Percent Effect was -22.4%.
In the case of `N#Cc1cc2c(=O)n(CC(O)C(F)(F)F)ccc2[nH]c1=O` (configuration not stated), the Percent Effect is reported as -25.1%.
With `COCCN1C[C@H]2CC[C@@H]1CN(Cc1nc3ccccc3n1C)C2` the Percent Effect was -34.6%.
`Cn1ncc(C(=O)OCC2CCN(c3ccccc3)C2)c1C(F)F` (configuration not stated) showed a Percent Effect of 11.4%.
With `Cc1cc2c(N)nc(=O)n(CC(=O)Nc3cccc(Cl)c3)c2s1` the Percent Effect was 11.9%.
Molecule `CN1CCc2cc(C(=O)N(C)C)c(NCC3CC3)nc2CC1` has a Percent Effect of -5.51%.
With `CN(C)C[C@@H]1[C@H]2CN(C(=O)c3cc(=O)[nH]c4ccc(F)cc34)C[C@@H]12` the Percent Effect was 55.8%.
With `CC(NC(=O)COCC(F)(F)F)c1nnc2n1CCCCC2` (configuration not stated) the Percent Effect was -15.5%.
With `COC(=O)c1cc(NC2CCN(CC(F)(F)F)C2=O)ccc1C` (configuration not stated) the Percent Effect was 9.8%.
With `COc1ccc(C(=O)NC2CCN(c3ncccn3)CC2)cc1F` the Percent Effect was -18.2%.
With `CCOCC1CN(C(=O)c2cccs2)Cc2cnn(CC3CC3)c21` (configuration not stated) the Percent Effect was 80.6%.
`CS(=O)(=O)N1C[C@@H]2CC[C@H](C1)N(CCC(=O)NCc1ccco1)C2` was tested, and the Percent Effect was -13.4%.
`COc1cc(N2C[C@H]3CCC[C@@H](CN(C)C4CC4)[C@H]3C2)ncn1` showed a Percent Effect of -5.89%.
`CC(C)c1nc(CN(C)C2CCN(CCNS(C)(=O)=O)C2)no1` (configuration not stated) gave a Percent Effect of 93.5%.
For `O=C(c1cc2c([nH]c1=O)CCC2)N1CCCC1c1ccc(F)cc1` (configuration not stated), the Percent Effect was -4.09%.
`Cc1ccsc1CN1CC[C@H]2OCC[C@@]2(C(=O)N2CCCO2)C1` gave a Percent Effect of -17.7%.
`CCc1ccc(CN2CCN(Cc3ncc[nH]3)[C@H]3CS(=O)(=O)C[C@H]32)nc1` gave a Percent Effect of -7.95%.
In the case of `Fc1ccc(CN2CCO[C@H]3[C@H](Oc4ccccn4)CC[C@@H]32)cc1`, the Percent Effect is reported as 13.6%.
With `CCOc1cccc(NS(=O)(=O)c2cc(C(=O)O)cs2)c1` the Percent Effect was 0.586%.
With `OCCCN1CCCC1c1nc(Cc2ccc(F)cc2)no1` (configuration not stated) the Percent Effect was 11.8%.
`CO[C@H]1CC[C@H]2[C@H]1OCCN2C(=O)c1ccc(C)nc1` showed a Percent Effect of -32.1%.
Molecule `CCNc1nc(-c2cccnc2)c(-c2ccnc(NCCO)n2)s1` has a Percent Effect of 37.6%.
